Assay results taken from PubChem BioAssay (NCATS).
Where “and” joins values, the source holds several entries; their conditions need not be identical. Equal entries are not always repeated. Results filed as inconclusive are left out. Calls of active or inactive are those of the source. Unless noted, calls come from the whole dose curve; as a rule, active = well fitted curve in the direction sought with a large enough effect; inconclusive = small, poorly fitted or top-dose-only effect, or another doubt; inactive = no such curve, though single readings can be large; an effect the other way counts as inactive or inconclusive.

Experiments:
[1] = Quantitative High-Throughput drug screen in 47 multiple myeloma cell lines against the NCATS MIPE library collection: L363_DSMZ cell viability assay (AID 1918984); note: nearly all actives have a fitted effect of over 40% in size; note: potency is the fitted concentration of half-maximal effect
Outline: (§1)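 Inhibition of viability over 48 h was scored by ATP content (CellTiter-Glo) in 500-cell wells. Zero and full viability were defined by media-only and DMSO-only wells.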

[2] = Quantitative High-Throughput drug screen in 47 multiple myeloma cell lines against the NCATS MIPE library collection: SKMM1_PLB cell viability assay (AID 1919863); details: SKMM1 myeloma viability, CellTiter-Glo ATP, 48 h; viability: stronger effect = lower value; note: nearly all actives have a fitted effect of over 35% in size; note: potency is the fitted concentration of half-maximal effect
Outline: as §1

[3] = Quantitative High-Throughput drug screen in 47 multiple myeloma cell lines against the NCATS MIPE library collection: UTMC2_PLB cell viability assay (AID 1919868); details: CellTiter-Glo ATP luminescence, 48 h; viability (% of DMSO control): at 45.8 µM (top of the series) unless noted; note: potency is the fitted concentration of half-maximal effect; nearly all actives have a fitted effect of over 55% in size
Outline: as §1

[4] = Quantitative High-Throughput drug screen in 47 multiple myeloma cell lines against the NCATS MIPE library collection: PE2_PLB cell viability assay (AID 1919869); note: potency is the fitted concentration of half-maximal effect; nearly all actives have a fitted effect of over 35% in size
Outline: as §1

[5] = Quantitative High-Throughput drug screen in 47 multiple myeloma cell lines against the NCATS MIPE library collection: RPMI8226_ATCC cell viability assay (AID 1919871); note: nearly all actives have a fitted effect of over 30% in size; note: potency is the fitted concentration of half-maximal effect
Outline: as §1

[6] = Quantitative High-Throughput drug screen in 47 multiple myeloma cell lines against the NCATS MIPE library collection: OPM2_DSMZ cell viability assay (AID 1919872); note: nearly all actives have a fitted effect of over 30% in size; note: potency is the fitted concentration of half-maximal effect
Outline: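 CellTiter-Glo luminescence (ATP) after 48 h compound exposure, 37C/5% CO2; 500 cells/well; MIPE 4.0 approved/investigational drugs pinned in; DMSO = 100%, media only = 0% viability.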

[7] = Quantitative High-Throughput drug screen in 47 multiple myeloma cell lines against the NCATS MIPE library collection: KMS11_JCRBsus cell viability assay (AID 1919873); note: potency is the fitted concentration of half-maximal effect; nearly all actives have a fitted effect of over 50% in size
Outline: as §1

[8] = qHTS drug screen for cell cycle checkpoint inhibitors in PARPi-resistant BRCA-mutant ovarian cancer cell lines. (AID 1963452; calls by dose curve); details: PEO1/OlaR viability, CellTiter-Glo luminescence, 96 h, stronger effect = lower value
Outline: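 PEO1, PEO4 and PEO1/OlaR ovarian cancer cells, 600 per well, exposed 96 h at 37C to a dilution series. Viability read by CellTiter-Glo luminescence, normalized to DMSO and empty wells; activity summarized as Z-AUC.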

[9] = Quantitative High-Throughput drug screen in 47 multiple myeloma cell lines against the NCATS MIPE library collection: KMS34_JCRB cell viability assay (AID 1918985); note: potency is the fitted concentration of half-maximal effect; nearly all actives have a fitted effect of over 40% in size
Outline: as §1

[10] = Quantitative High-Throughput drug screen in 47 multiple myeloma cell lines against the NCATS MIPE library collection: OCIMY7_PLB cell viability assay (AID 1918987); note: potency is the fitted concentration of half-maximal effect; nearly all actives have a fitted effect of over 65% in size
Outline: as §1

[11] = Quantitative High-Throughput drug screen in 47 multiple myeloma cell lines against the NCATS MIPE library collection: OCIMY5_PLB cell viability assay (AID 1918988); note: nearly all actives have a fitted effect of over 65% in size; note: potency is the fitted concentration of half-maximal effect
Outline: as §1

[12] = Quantitative High-Throughput drug screen in 47 multiple myeloma cell lines against the NCATS MIPE library collection: OPM1_PLB cell viability assay (AID 1918989); note: potency is the fitted concentration of half-maximal effect; nearly all actives have a fitted effect of over 40% in size
Outline: as §1

[13] = Quantitative High-Throughput drug screen in 47 multiple myeloma cell lines against the NCATS MIPE library collection: U266_ATCC cell viability assay (AID 1919864); note: nearly all actives have a fitted effect of over 35% in size; note: potency is the fitted concentration of half-maximal effect
Outline: as §1

[14] = Quantitative High-Throughput drug screen in 47 multiple myeloma cell lines against the NCATS MIPE library collection: XG6_PLB cell viability assay (AID 1919865); note: potency is the fitted concentration of half-maximal effect; nearly all actives have a fitted effect of over 40% in size
Outline: as §1

[15] = Quantitative High-Throughput drug screen in 47 multiple myeloma cell lines against the NCATS MIPE library collection: VP6_DJ cell viability assay (AID 1919867)
Outline: as §1

[16] = Quantitative High-Throughput drug screen in 47 multiple myeloma cell lines against the NCATS MIPE library collection: PCM6_Riken cell viability assay (AID 1919870); note: potency is the fitted concentration of half-maximal effect; nearly all actives have a fitted effect of over 30% in size
Outline: as §1

[17] = Quantitative High-Throughput drug screen in 47 multiple myeloma cell lines against the NCATS MIPE library collection: KMS28BM_JCRB cell viability assay (AID 1919874); note: nearly all actives have a fitted effect of over 35% in size; note: potency is the fitted concentration of half-maximal effect
Outline: as §1

[18] = Quantitative High-Throughput drug screen in 47 multiple myeloma cell lines against the NCATS MIPE library collection: XG1_PLB cell viability assay (AID 1919866)
Outline: as §1

[19] = qHTS for identification of novel therapeutic agents for treatment of microphthalmiaassociated transcription factor (MiT) renal cell carcinoma (RCC) (AID 1963991; calls by dose curve; note: potency is the fitted concentration of half-maximal effect;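 for z-score: curves scaled with 100% = DMSO viability and 0% = empty wells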); details: CellTiter-Glo, 48 h; for Potency: active = Z-AUC below -0.8 in all three lines; for z-score: stronger effect = lower value
Outline: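 UOK109/UOK124/UOK145 (TFE3 fusions, three partners); 500 cells/well; MIPE v4.0, 1912 cpds, 11 conc.; 48 h, 37 C; CellTiter-Glo, 15 min RT; lum. Norm.: DMSO 100%, empty 0%.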

[20] = qHTS profiling for inhibitors of Plasmodium falciparum proliferation (AID 504749);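 note: 0% = DMSO vehicle and full inhibition = artemisinin control; nearly all actives have a fitted effect of over 60% in size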; details: P. falciparum in erythrocytes, SYBR Green DNA, 72 h, at 28.7 µM (top of the series)
Outline: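 Infected RBCs, 0.3% parasitemia/2.5% Hct final; cpd 72 h, 37 C, 5% CO2; lysis buffer with saponin/triton/SYBR Green I, o/n RT dark; FI 485/535; norm. to artemisinin (0.29 uM) and DMSO.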

[21] = measured here: PEO1 parental Z-AUC
[22] = TFE3-RCC UOK109 viability, measured here: UOK109 Z-AUC
[23] = TFE3-RCC viability, measured here: UOK124 Z-AUC
[24] = TFE3-RCC viability, measured here: UOK145 Z-AUC

Cc1c(C)n(Cc2ccc(-c3ccccc3C(=O)O)cc2)c2ccc(C(=O)N[C@@H](C)c3ccc([N+](=O)[O-])cc3)cc12
0.774: Z-AUC [8, 21]
0.226: Z-AUC ([8]; measured here: PEO4 Z-AUC)
active: Potency [1] 93.5 nM | Potency [3] 20.9 µM | Potency [4] 11.8 µM | Potency [7] 18.7 µM
inactive: viability [2] 123% | Potency [5] | Potency [6] | Z-AUC [8] 0.131

COc1cc2nccc(Oc3ccc(NC(=O)C4(C(=O)Nc5ccc(F)cc5)CC4)cc3)c2cc1OC
0.252: Z-AUC [8, 21]
active: Potency [9] 14800 nM | Potency [10] 18700 nM | Potency [11] 18700 nM | Potency [12] 23500 nM | Potency [2] 16600 nM | Potency [13] 20.9 µM | Potency [14] 743 nM | Potency [15] 3720 nM | Potency [3] 20.9 µM | Potency [16] 2960 nM | Potency [5] 20.9 µM | Potency [6] 23500 nM | Potency [7] 20.9 µM | Potency [17] 20900 nM
-0.118: Z-AUC ([8]; measured here: PEO4 Z-AUC)
inactive: Z-AUC [8] -0.0071

CNC(=O)CN1CCC(Oc2cc3c(Nc4cccc(Cl)c4F)ncnc3cc2OC)CC1
-1.75: z-score [19, 24]
active: Potency [9] 37.2 nM | Potency [10] 83.3 nM | Potency [11] 11.8 nM | Potency [12] 33.2 nM | Potency [2] 26.4 nM | Potency [18] 23.5 nM | Potency [15] 18.7 nM | Potency [3] 0.0332 µM | Potency [16] 23.5 nM | Potency [6] 83.3 nM | Potency [7] 0.0372 µM | Potency [17] 18.7 nM | Potency ([19]; TFE3-RCC UOK109 viability) 1.87 µM
0.199: Z-AUC ([8]; measured here: PEO4 Z-AUC)
-2.18: z-score [19, 23]
0.682: Z-AUC [8, 21]
-2.86: z-score [19, 22]
inactive: Potency [13] | Z-AUC [8] 0.332

CCCCc1nc2cc(C=CC(=O)NO)ccc2n1CCN(CC)CC
active: Potency [9] 372 nM | Potency [10] 935 nM | Potency [11] 41.8 nM | Potency [12] 148 nM | Potency [2] 590 nM | Potency [13] 0.935 µM | Potency [14] 4690 nM | Potency [18] 1480 nM | Potency [3] 0.264 µM | Potency [4] 1.66 µM | Potency [16] 13.2 nM | Potency [5] 1.32 µM | Potency [6] 833 nM | Potency [7] 0.372 µM | Potency [17] 187 nM

O=C(C=Cc1cccnc1)NCCCCC1CCN(C(=O)c2ccccc2)CC1
active: Potency [9] 16.6 nM | Potency [10] 10.5 nM | Potency [11] 41.8 nM | Potency [12] 11.8 nM | Potency [2] 59 nM | Potency [13] 18.7 µM | Potency [14] 74.3 nM | Potency [18] 1 nM | Potency [15] 18.7 nM | Potency [3] 0.001 µM | Potency [4] 0.0132 µM | Potency [5] 0.0935 µM | Potency [7] 0.0148 µM | Potency [17] 83.3 nM

Cc1ccc(-c2ncn(-c3ccc(Nc4nccc(-c5cccc(N6CCOCC6)c5)n4)cc3)n2)cn1
inactive: Z-AUC [8] -1.4
active: Potency [9] 166 nM | Potency [10] 132 nM | Potency [11] 52.6 nM | Potency [12] 83.3 nM | Potency [2] 235 nM | Potency [13] 0.132 µM | Potency [14] 132 nM | Potency [18] 93.5 nM | Potency [15] 29.6 nM | Potency [3] 0.187 µM | Potency [4] 0.372 µM | Potency [16] 37.2 nM | Potency [5] 0.132 µM | Potency [6] 296 nM | Potency [7] 0.0743 µM | Potency [17] 74.3 nM | Potency ([19]; TFE3-RCC UOK109 viability) 0.264 µM
-1.38: z-score [19, 24]
-1.3: z-score [19, 22]
-2.07: z-score [19, 23]
-2.09: Z-AUC [8, 21]
-1.65: Z-AUC ([8]; measured here: PEO4 Z-AUC)

C[C@@H](Oc1cc(-c2cnn(C3CCNCC3)c2)cnc1N)c1c(Cl)ccc(F)c1Cl
inactive: Z-AUC [8] 0.111
active: Potency [9] 11800 nM | Potency [10] 3320 nM | Potency [11] 5260 nM | Potency [12] 5900 nM | Potency [2] 7430 nM | Potency [13] 14.8 µM | Potency [14] 2350 nM | Potency [18] 4690 nM | Potency [3] 2.35 µM | Potency [4] 6.62 µM | Potency [16] 14800 nM | Potency [5] 13.2 µM | Potency [6] 18700 nM | Potency [7] 2.64 µM | Potency [17] 8330 nM
-0.187: Z-AUC [8, 21]
-0.116: Z-AUC ([8]; measured here: PEO4 Z-AUC)

OCc1ccc(-c2ccc(-c3ccc(CO)s3)o2)s1
inactive: Z-AUC [8] 1.64
active: Potency [9] 18700 nM | Potency [10] 1870 nM | Potency [11] 16600 nM | Potency [12] 6620 nM | Potency [2] 20900 nM | Potency [13] 3.32 µM | Potency [18] 6620 nM | Potency [15] 20900 nM | Potency [3] 16.6 µM | Potency [4] 3.72 µM | Potency [5] 23.5 µM | Potency [7] 11.8 µM
1.79: Z-AUC [8, 21] | Z-AUC ([8]; measured here: PEO4 Z-AUC)

Nc1ccn([C@@H]2CS[C@H](CO)O2)c(=O)n1
-0.547: Z-AUC ([8]; measured here: PEO4 Z-AUC)
0.391: z-score [19, 24]
-0.159: z-score [19, 22]
-0.233: Z-AUC [8, 21]
0.923: z-score [19, 23]
inactive: Potency [1] | Potency [11] | viability [2] 127% | Potency [5] | Potency [6] | Potency [17] | Z-AUC [8] -0.72 | activity, negative = inhibition ([20]; parasite line A) 3.35% and 3.28% | activity, negative = inhibition ([20]; parasite line B) 12% and -4.61%
